Assay results from PubChem BioAssay.
Inconclusive results are not listed. For some of these results: Potency and affinity values are given separately. Activity calls are given as the source filed them. Unless noted, no stated cut-off is given here; in the data, active means inhibition above about 80%; inactive means the rest.

Experiments:
[1] = polyglutamine-triggered caspase-3 activation inhibitors, cell-based (AID 1583); conditions: polyglutamine-induced caspase-3 activation, cell assay; stronger effect = higher value;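 tested at 10 µM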
[2] = suppressors of polyQ aggregation in yeast, 75Q-TubU reporter (AID 1593); conditions: Yeast 75Q polyglutamine aggregation reporter
[3] = rescue of polyQ-huntingtin neuronal dysfunction in worms, whole organism, C. elegans mechanosensory neurons, N-terminal huntingtin (AID 1599); conditions: touch response, stronger effect = higher value
[4] = inhibitors of mitochondrial cytochrome c release, biochemical, purified mitochondria (AID 1603); conditions: stronger effect = lower value;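 further: mouse liver mitochondria challenged with calcium chloride; signal normalized to the plate average as 100%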
[5] = inhibitors of polyQ protein aggregation (AID 1604); conditions: polyglutamine-induced protein aggregation inhibition assay; stronger effect = higher value; tested at 2.5 µM
[6] = enhancers of glutamate uptake in motor neurons, MN-1 cell line (AID 1612); conditions: MN-1 motor neuron cells, stronger effect = higher value;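 further: tested at 1 µM final; 0% = mean of DMSO vehicle wells on each plate; positive means more glutamate uptake than control and negative means less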
[7] = reducers of polyQ inclusions in PC12 cells, cell-based, NGF-treated PC12, GFPQ80 (AID 1614); conditions: PC12 NGF-treated GFP-polyQ80 inclusion reduction;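 further: lower means fewer inclusions and 0 means no inclusions at all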
[8] = suppressors of polyglutamine aggregation in yeast, 75Q-TubH (AID 1616); conditions: S. cerevisiae 75Q-TubH polyglutamine aggregation suppression; stronger effect = higher value
[9] = viability rescue of complex I mutant cybrids, primary screen, cell-based, galactose medium, ATP luminescence (AID 1645843;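 active means z-score of at least 1.8 in each of two replicates, scored against plate mean and spread of sample wells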;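 further: positive z means more ATP and so rescue of galactose-driven cybrid death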); conditions: complex I mutant cybrid cells, 72 h, stronger effect = higher value
[10] = molecular target: Huntingtin (Homo sapiens) (UniProt P42858); test: inhibitors of mutant Htt aggregation in vitro, dose response, QA1 (AID 1584); conditions: in vitro mutant huntingtin aggregation assay; confirmation test; at 10 µM; stronger effect = lower value
Sequence of Huntingtin (Homo sapiens) (P42858 whole entry, looked up): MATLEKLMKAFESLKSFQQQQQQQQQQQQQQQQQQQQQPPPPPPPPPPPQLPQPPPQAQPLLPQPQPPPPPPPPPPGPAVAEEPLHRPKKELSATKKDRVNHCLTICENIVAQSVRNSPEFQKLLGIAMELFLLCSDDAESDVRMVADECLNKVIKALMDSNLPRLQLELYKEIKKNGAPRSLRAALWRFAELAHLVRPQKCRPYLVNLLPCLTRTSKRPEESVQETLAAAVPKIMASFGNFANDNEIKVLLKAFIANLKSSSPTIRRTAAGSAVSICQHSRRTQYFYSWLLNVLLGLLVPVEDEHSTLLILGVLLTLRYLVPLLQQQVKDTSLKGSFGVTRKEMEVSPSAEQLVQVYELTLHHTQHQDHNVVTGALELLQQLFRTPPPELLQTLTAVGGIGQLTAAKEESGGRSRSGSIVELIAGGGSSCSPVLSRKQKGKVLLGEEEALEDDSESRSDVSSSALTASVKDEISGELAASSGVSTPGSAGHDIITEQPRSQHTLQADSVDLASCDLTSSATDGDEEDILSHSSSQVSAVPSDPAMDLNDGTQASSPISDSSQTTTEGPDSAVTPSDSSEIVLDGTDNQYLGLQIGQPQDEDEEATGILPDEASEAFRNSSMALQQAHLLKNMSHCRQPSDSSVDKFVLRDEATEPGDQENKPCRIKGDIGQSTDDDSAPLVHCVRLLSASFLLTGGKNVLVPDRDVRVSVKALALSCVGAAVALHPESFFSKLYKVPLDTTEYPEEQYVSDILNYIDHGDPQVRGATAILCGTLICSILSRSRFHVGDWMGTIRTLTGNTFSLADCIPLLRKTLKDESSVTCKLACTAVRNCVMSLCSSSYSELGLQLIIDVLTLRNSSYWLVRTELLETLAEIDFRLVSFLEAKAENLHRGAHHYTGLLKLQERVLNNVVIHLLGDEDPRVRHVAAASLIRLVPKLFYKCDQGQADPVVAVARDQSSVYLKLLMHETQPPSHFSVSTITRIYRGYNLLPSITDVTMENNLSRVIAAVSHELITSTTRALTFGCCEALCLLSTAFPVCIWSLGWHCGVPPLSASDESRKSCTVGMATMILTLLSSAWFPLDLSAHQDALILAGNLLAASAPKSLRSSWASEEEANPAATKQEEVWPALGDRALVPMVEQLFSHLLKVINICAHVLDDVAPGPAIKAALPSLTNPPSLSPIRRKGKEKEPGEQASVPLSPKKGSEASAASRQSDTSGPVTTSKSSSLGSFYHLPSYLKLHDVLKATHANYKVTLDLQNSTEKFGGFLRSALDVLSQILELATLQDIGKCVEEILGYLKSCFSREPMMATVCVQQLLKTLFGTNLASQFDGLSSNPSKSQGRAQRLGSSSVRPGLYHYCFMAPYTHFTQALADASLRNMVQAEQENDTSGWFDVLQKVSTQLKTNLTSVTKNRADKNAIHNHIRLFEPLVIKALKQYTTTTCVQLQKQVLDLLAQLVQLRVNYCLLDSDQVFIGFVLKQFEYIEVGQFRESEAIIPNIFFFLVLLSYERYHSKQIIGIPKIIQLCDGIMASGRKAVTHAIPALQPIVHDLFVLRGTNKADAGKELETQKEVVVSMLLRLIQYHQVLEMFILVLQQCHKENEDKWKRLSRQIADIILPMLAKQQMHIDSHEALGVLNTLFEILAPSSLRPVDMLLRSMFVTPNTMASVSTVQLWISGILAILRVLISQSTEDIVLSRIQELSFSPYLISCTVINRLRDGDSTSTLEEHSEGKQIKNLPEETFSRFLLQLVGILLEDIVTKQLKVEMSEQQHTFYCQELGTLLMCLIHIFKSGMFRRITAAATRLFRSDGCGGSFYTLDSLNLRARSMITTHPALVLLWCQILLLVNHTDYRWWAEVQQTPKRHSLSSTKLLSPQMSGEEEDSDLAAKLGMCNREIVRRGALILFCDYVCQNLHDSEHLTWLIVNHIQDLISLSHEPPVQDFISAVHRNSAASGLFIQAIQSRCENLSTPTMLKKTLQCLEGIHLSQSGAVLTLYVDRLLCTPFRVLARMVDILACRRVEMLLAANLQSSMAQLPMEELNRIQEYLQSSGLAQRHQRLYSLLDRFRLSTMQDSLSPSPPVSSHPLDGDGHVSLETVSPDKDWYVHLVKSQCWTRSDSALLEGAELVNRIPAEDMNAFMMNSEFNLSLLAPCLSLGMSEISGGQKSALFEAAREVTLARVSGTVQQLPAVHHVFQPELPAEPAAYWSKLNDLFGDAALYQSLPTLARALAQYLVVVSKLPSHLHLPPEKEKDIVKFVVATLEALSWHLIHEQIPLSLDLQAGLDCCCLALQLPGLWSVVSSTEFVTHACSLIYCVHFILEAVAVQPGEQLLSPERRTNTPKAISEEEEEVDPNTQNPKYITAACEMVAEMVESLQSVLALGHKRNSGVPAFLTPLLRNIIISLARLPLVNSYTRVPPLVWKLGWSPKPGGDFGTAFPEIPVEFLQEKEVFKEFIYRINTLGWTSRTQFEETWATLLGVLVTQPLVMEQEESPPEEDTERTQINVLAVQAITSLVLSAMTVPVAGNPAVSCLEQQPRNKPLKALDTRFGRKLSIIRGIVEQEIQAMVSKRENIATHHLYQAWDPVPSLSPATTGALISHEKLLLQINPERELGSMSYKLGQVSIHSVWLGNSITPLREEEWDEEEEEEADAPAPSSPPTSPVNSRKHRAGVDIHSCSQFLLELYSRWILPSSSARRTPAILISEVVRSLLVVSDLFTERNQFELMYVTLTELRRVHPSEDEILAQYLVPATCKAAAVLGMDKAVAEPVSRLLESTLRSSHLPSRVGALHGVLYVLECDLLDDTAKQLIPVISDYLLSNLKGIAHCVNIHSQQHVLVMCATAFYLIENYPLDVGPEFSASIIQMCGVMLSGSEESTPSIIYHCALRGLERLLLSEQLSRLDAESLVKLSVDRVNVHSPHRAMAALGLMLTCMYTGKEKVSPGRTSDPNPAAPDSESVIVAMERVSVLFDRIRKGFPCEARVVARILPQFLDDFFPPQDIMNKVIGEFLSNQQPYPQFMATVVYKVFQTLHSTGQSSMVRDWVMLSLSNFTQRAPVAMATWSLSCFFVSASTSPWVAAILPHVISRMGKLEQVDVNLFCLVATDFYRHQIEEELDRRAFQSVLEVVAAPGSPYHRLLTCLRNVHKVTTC

[11] = protection against mutant huntingtin cytotoxicity, PC12 cells, LDH release (AID 1610); conditions: PC12 mutant huntingtin toxicity, final LDH at 4 uM, stronger effect = lower value
[12] = molecular target: Mitogen-activated protein kinase 7 (Homo sapiens) (UniProt Q13164); test: ERK5 transactivation activators in reporter cells, primary screen, cell-based, HTS (AID 1508626;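 active means luciferase signal above three times the same-plate solvent-only control wells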;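 further: luciferase driven by Gal4-ERK5 fusion binding five Gal4 sites before minimal TATA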); conditions: HeLa Gal4-ERK5 transactivation, 18 h, at 5 µM, stronger effect = higher value
Sequence of Mitogen-activated protein kinase 7 (Homo sapiens) (Q13164 whole entry, looked up, the tested form may be a part): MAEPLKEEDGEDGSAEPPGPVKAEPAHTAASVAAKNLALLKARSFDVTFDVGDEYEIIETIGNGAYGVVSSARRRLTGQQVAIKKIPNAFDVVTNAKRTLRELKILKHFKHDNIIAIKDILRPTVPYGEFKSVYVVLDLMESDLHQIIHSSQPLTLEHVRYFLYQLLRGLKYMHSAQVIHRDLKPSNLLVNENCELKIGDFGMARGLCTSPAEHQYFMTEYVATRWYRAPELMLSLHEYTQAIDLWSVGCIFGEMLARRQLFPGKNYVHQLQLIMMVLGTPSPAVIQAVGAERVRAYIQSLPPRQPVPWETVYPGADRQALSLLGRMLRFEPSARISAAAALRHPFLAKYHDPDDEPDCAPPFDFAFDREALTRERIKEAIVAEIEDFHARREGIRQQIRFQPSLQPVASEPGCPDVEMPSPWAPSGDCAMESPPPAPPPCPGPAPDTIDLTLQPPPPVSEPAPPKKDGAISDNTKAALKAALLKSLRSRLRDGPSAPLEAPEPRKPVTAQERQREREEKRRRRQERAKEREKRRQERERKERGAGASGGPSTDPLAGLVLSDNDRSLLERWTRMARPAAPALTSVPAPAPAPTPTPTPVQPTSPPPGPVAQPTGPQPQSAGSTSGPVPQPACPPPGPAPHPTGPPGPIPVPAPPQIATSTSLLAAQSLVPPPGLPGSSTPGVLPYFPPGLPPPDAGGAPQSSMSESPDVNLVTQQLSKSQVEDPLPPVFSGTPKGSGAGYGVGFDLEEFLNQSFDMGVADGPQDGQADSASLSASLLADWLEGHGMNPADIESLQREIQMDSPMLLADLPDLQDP

[13] = LFS_MB_P medulloblastoma growth inhibition, cell-based, chromothripsis tumors, cisplatin or BGB combos (AID 1671449); conditions: LFS_MB_P medulloblastoma cells;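 further: cells exposed for 96 hours; 0% = vehicle DMSO and 100% = killing by high DMSO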
[14] = HDN33 neuroblastoma growth inhibition, cell-based, chromothripsis tumors, cisplatin or BGB combos (AID 1671450); conditions: HDN33 neuroblastoma cells, stronger effect = higher value;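 further: cells exposed to compound for four days; 0% = vehicle DMSO and 100% = cell killing by high DMSO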
[15] = ICB984 medulloblastoma cell growth inhibition, synergistic combos for chromothripsis tumors, cisplatin or BGB combos (AID 1671451; call rule not given here;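 further: cells exposed for 96 hours before readout; 0% = vehicle DMSO and 100% = killing by high DMSO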); conditions: ICB984 medulloblastoma cells, drug combinations, stronger effect = higher value
[16] = LFS_MB_1R medulloblastoma cell growth inhibition, synergistic combos for chromothripsis tumors, cisplatin or BGB combos (AID 1671452); conditions: LFS_MB_1R medulloblastoma cells, stronger effect = higher value;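 further: cells exposed for 96 hours before readout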
[17] = HTB85 osteosarcoma cell growth inhibition, synergistic combos for chromothripsis tumors, BGB or cisplatin IC20 combos (AID 1671453); conditions: HTB85 osteosarcoma cells, drug combinations, stronger effect = higher value;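 further: cells exposed for 96 hours before readout; 0% = vehicle DMSO and 100% = high DMSO killing control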
[18] = CRL2098 osteosarcoma cell growth inhibition, synergistic combos for chromothripsis tumors, BGB or cisplatin IC20 combos (AID 1671454); conditions: CRL2098 osteosarcoma cells, drug combinations, stronger effect = higher value;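 further: cells exposed for 96 h before readout; 0% = vehicle DMSO and 100% = killing by high DMSO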
[19] = HD-MB03 medulloblastoma cell growth inhibition, synergistic combos for chromothripsis tumors, BGB or cisplatin IC20 combos (AID 1671455; in the data active means inhibition above about 83%;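 further: 0% = vehicle DMSO and 100% = high DMSO as cytotoxic control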); conditions: HD-MB03 medulloblastoma cells, stronger effect = higher value
[20] = UWB1.289 ovarian carcinoma cell growth inhibition, synergistic combos for chromothripsis tumors, BGB or cisplatin combos (AID 1671456); conditions: UWB1.289 ovarian carcinoma cells, stronger effect = higher value;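 further: cells exposed to compound for four days; 0% = vehicle DMSO and 100% = killing by high DMSO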
[21] = LFS_MB_2R medulloblastoma cell growth inhibition, synergistic combos for chromothripsis tumors, cisplatin combos (AID 1671457); conditions: LFS_MB_2R medulloblastoma cells, stronger effect = higher value;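 further: cells exposed to compound for four days before readout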
[22] = MDA-MB-436 breast carcinoma cell growth inhibition, synergistic combos for chromothripsis tumors, BGB or cisplatin combos (AID 1671458; call rule not given here;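 further: cells exposed for 96 hours; 0% = vehicle DMSO and 100% = killing by high DMSO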); conditions: MDA-MB-436 breast carcinoma growth inhibition, drug combinations, stronger effect = higher value
[23] = UWB1.289_BRCA1 ovarian cancer growth, cell-based, BGB or cisplatin combinations (AID 1671459); conditions: UWB1.289 BRCA1 ovarian carcinoma, drug combinations, stronger effect = higher value
[24] = human astrocyte viability loss, single and combined drugs, cytotoxicity control for chromothriptic childhood tumor combination screen, cell-based, BGB or cisplatin IC20 combos (AID 1671460); conditions: Human astrocytes, drug combinations, stronger effect = higher value;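 further: cells exposed to compounds for 96 hours before viability readout; 0% = vehicle and 100% = killing control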
[25] = growth inhibition of BT084 medulloblastoma cells, cell-based, ICGC_MB145, cisplatin and BGB IC40 combos (AID 1671461); conditions: drug combinations, stronger effect = higher value;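 further: cells exposed to drugs for 96 hours; 0% = vehicle DMSO and 100% = high DMSO full killing control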
[26] = growth inhibition of RCMB18 medulloblastoma cells, cell-based, cisplatin and BGB IC40 combos (AID 1671462); conditions: stronger effect = higher value;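 further: cells exposed to compound for four days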
[27] = growth inhibition of CRL1545 osteosarcoma cells, cell-based, cisplatin and BGB IC20 combos (AID 1671464); conditions: stronger effect = higher value;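 further: cells exposed to compound for 96 hours before readout; 0% = vehicle DMSO and 100% = high DMSO killing control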
[28] = measured here: combination with BGB IC40, at 0.05 µM
[29] = measured here: with BGB IC20 combination, at 0.5 µM
[30] = measured here: with cisplatin IC20 combination, at 0.5 µM
[31] = measured here: combination with cisplatin, at 0.5 µM
[32] = measured here: combination with cisplatin, at 5 µM

## CNC(C)C(=O)c1ccccc1 (stereo not drawn)
[1]
  inhibition: -15.1%
[2]
  score: 1.02
[3]
  rescue above control: -6.75
[4]
  cytochrome c release ratio: 1.05
[5]
  inhibition of aggregation: 49.7%
[6]
  glutamate uptake change: -3.86%
[7]
  inclusion score: 2
[8]
  aggregation suppression score: 1.11

## O=c1c2cc(F)ccc2ncn1Cc1cn2ccccc2n1
[9]
  z-score: 0.245 (inactive)

## C[C@@]1(C(=O)O)CC[C@]2(C)CC[C@]3(C)C4=CC=C5C=C(O)C(=O)C=C5[C@]4(C)CC[C@@]3(C)[C@@H]2C1
[10]
  aggregation ratio: 0.487
[2]
  score: 1.77
[4]
  cytochrome c release ratio: 3.7
[5]
  inhibition of aggregation: 11.8%
[11]
  normalised LDH release: 0.996
[6]
  glutamate uptake change: -13.4%
[8]
  aggregation suppression score: 1.23

## CN1[C@H]2C[C@H](OC(=O)[C@H](CO)c3ccccc3)C[C@@H]1[C@@H](O)C2
[12]
  luciferase signal: 56 AU (inactive)

## CC(N)Cc1ccc2c(c1)OCO2 (stereo not drawn)
[1]
  inhibition: -14.9%
[2]
  score: 1.01
[3]
  rescue above control: -3.14
[4]
  cytochrome c release ratio: 1
[5]
  inhibition of aggregation: 21.1%
[6]
  glutamate uptake change: -7.15%
[7]
  inclusion score: 2
[8]
  aggregation suppression score: 1.15

## CC[C@H]1C(=O)OC[C@@H]1Cc1cccn1C
[1]
  inhibition: -1.44%
[2]
  score: 1.44
[3]
  rescue above control: 2.37
[4]
  cytochrome c release ratio: 0.94
[5]
  inhibition of aggregation: 42.5%
[6]
  glutamate uptake change: 10.3%
[7]
  inclusion score: 2
[8]
  aggregation suppression score: 1.24

## CCC1(c2ccccc2)C(=O)NC(=O)NC1=O
[1]
  inhibition: -1.25%
[2]
  score: 1.23
[3]
  rescue above control: 9.64
[4]
  cytochrome c release ratio: 0.88
[5]
  inhibition of aggregation: 45.6%
[6]
  glutamate uptake change: 11.7%
[7]
  inclusion score: 2
[8]
  aggregation suppression score: 1.66
[13]; at 0.5 µM, stronger effect = higher value
  inhibition: 93.2% (active)
[13]; measured here: combination with BGB IC20, at 0.005 µM
  inhibition: -28.1%
[13]; measured here: combination with BGB IC40, at 0.005 µM
  inhibition: -59.2%
[13]; [28]
  inhibition: -45.6%
[13]; measured here: combination with cisplatin, at 0.5 µM, stronger effect = higher value
  inhibition: 121%
[13]; measured here: combination with cisplatin, at 5 µM, stronger effect = higher value
  inhibition: -2.25%
[14]; BGB combo, at 5 µM
  inhibition: -9.62%
[14]; at 0.5 µM
  inhibition: -12.9% (inactive)
[14]; cisplatin combo, at 5 µM
  inhibition: -2.75%
[14]; [29]
  inhibition: -25.3%
[14]; [30]
  inhibition: -2.08%
[14]; single agent, at 5 µM
  inhibition: 3.79%
[15]; BGB IC20 combo, at 0.005 µM
  inhibition: -3.73%
[15]; BGB IC40 combo, at 0.005 µM
  inhibition: -9.29%
[15]; BGB IC40 combo, at 0.05 µM
  inhibition: -3.16%
[15]; at 0.5 µM
  inhibition: -22.9% (inactive)
[15]; cisplatin combo, at 0.05 µM
  inhibition: -8.4%
[15]; cisplatin combo, at 0.5 µM
  inhibition: -26.1%
[15]; cisplatin combo, at 5 µM
  inhibition: -13.3%
[15]; measured here: 5 uM single agent, at 5 µM
  inhibition: -22.7%
[16]; at 0.5 µM
  inhibition: -18.1% (inactive)
[16]; [28]
  inhibition: -31.8%
[16]; [31]
  inhibition: -10.4%
[16]; [32]
  inhibition: 5.72%
[17]; at 0.5 µM
  inhibition: -10.5% (inactive)
[17]; measured here: with BGB IC20, at 0.5 µM
  inhibition: -10.6%
[17]; measured here: with BGB IC20, at 5 µM
  inhibition: 7.72%
[17]; measured here: with cisplatin IC20, at 0.5 µM
  inhibition: -9.45%
[17]; measured here: with cisplatin IC20, at 5 µM
  inhibition: 10.2%
[17]; single agent, at 5 µM
  inhibition: -5.59%
[18]; at 0.5 µM
  inhibition: -52.1% (inactive)
[18]; measured here: combination with BGB at IC20, at 0.5 µM
  inhibition: -60.5%
[18]; measured here: combination with cisplatin at IC20, at 0.5 µM
  inhibition: -54.7%
[19]; at 0.5 µM
  inhibition: -4.07% (inactive)
[19]; measured here: combo with BGB at IC20, at 0.5 µM
  inhibition: 2.98%
[19]; measured here: combo with cisplatin at IC20, at 0.5 µM
  inhibition: -10.5%
[20]; at 0.5 µM
  inhibition: -5.54% (inactive)
[20]; measured here: inhibition with BGB combination, at 0.05 µM
  inhibition: -21.7%
[20]; measured here: inhibition with cisplatin combination, at 0.05 µM
  inhibition: -12%
[21]; at 0.5 µM
  inhibition: -20.1% (inactive)
[21]; [31]
  inhibition: -6.12%
[21]; [32]
  inhibition: 0.169%
[22]; at 0.5 µM
  inhibition: -2.75% (inactive)
[22]; measured here: BGB combination, at 0.5 µM
  inhibition: -2.38%
[22]; measured here: BGB combination, at 5 µM
  inhibition: 1.86%
[22]; measured here: cisplatin combination, at 0.5 µM
  inhibition: -5.56%
[22]; measured here: cisplatin combination, at 5 µM
  inhibition: -1.94%
[23]; BGB combination, concentration series, at 5 µM
  inhibition: 22.9%
[23]; at 0.5 µM
  inhibition: -1.68% (inactive)
[23]; cisplatin combination, concentration series, at 5 µM
  inhibition: 16%
[24]; at 0.5 µM
  inhibition: 10.1% (inactive)
[24]; measured here: combo with BGB IC20, at 0.5 µM
  inhibition: 11.5%
[24]; measured here: combo with cisplatin IC20, at 0.5 µM
  inhibition: 13.6%
[25]; at 0.5 µM
  inhibition: 3.01% (inactive)
[25]; cisplatin combination, at 0.5 µM
  inhibition: 4.39%
[25]; cisplatin combination, at 5 µM
  inhibition: 0.177%
[25]; measured here: BGB IC40 combination 0.05 uM, at 0.05 µM
  inhibition: -27.4%
[25]; single agent, at 5 µM
  inhibition: 8.07%
[26]; at 0.5 µM
  inhibition: 1.72% (inactive)
[26]; cisplatin combo, at 5 µM
  inhibition: 5.8%
[26]; measured here: BGB IC40 combination, at 0.05 µM
  inhibition: -18.8%
[26]; [31]
  inhibition: -11.9%
[26]; single agent, at 5 µM
  inhibition: 10.7%
[27]; at 0.5 µM
  inhibition: -19.2% (inactive)
[27]; [29]
  inhibition: -11.8%
[27]; [30]
  inhibition: -24.8%
[27]; single agent, at 0.05 µM
  inhibition: 8.97%
[27]; single agent, at 5 µM
  inhibition: -18.2%

## CNC(C)Cc1ccccc1 (stereo not drawn)
[1]
  inhibition: 4.94%
[2]
  score: 1.26
[3]
  rescue above control: 3.06
[4]
  cytochrome c release ratio: 0.97
[5]
  inhibition of aggregation: -0.68%
[6]
  glutamate uptake change: 6.37%
[7]
  inclusion score: 2
[8]
  aggregation suppression score: 1.49

## CC(N)Cc1ccccc1 (stereo not drawn)
[1]
  inhibition: 18%
[2]
  score: 0.93
[3]
  rescue above control: -1.93
[4]
  cytochrome c release ratio: 0.82
[5]
  inhibition of aggregation: 10.2%
[6]
  glutamate uptake change: 31.4%
[7]
  inclusion score: 2
[8]
  aggregation suppression score: 0.923

## CNC(C)Cc1ccc2c(c1)OCO2 (stereo not drawn)
[1]
  inhibition: -3.07%
[2]
  score: 0.95
[3]
  rescue above control: -0.64
[4]
  cytochrome c release ratio: 0.84
[5]
  inhibition of aggregation: 0.68%
[6]
  glutamate uptake change: -3.54%
[7]
  inclusion score: 2
[8]
  aggregation suppression score: 1.38
